# RPL19A TOR yeast = alters RPL19A-GFP fluorescence in TOR pathway yeast screen; actives 0.3% (n = 330,000); S. cerevisiae RPL19A-GFP strain, flow cytometry, 3 h; stronger effect = lower value; AID 2025; percent response vs DMSO, % at 10 µM;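 active = percent response vs DMSO below 50%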;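 note: median channel GFP fluorescence of the barcoded RPL19A-GFP strain; ratio of sample median GFP to plate DMSO average so 100% = DMSO; lower means less RPL19A-GFP as with rapamycin TOR inhibition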
# AGP1-GFP MLPCN = modulators of TOR pathway AGP1-GFP in S. cerevisiae; actives 0.02% (n = 320,000); S. cerevisiae AGP1-GFP multiplex flow cytometry, 3 h; GFP as percent of DMSO wells; AID 2066; GFP response vs DMSO, % at 10 µM;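 active = GFP response relative to DMSO above a set limit, near screen average plus 3 SD, cut at about 150% in these data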;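 note: median GFP channel fluorescence of the gated AGP1 strain per well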
# MEP2-GFP yeast = modulators of TOR pathway MEP2-GFP in S. cerevisiae; AID 2016; S. cerevisiae MEP2-GFP strain, flow cytometry GFP, 3 h; 100% = DMSO control level; GFP response vs DMSO, % at 10 µM; actives 0.51% (n = 330,000);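 active = GFP response versus DMSO above a set limit, roughly screen mean plus 3 SD, cut at about 180% in these data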;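 note: median GFP fluorescence of the barcode-gated MEP2-GFP cells per well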
# CIT2-GFP yeast = modulators of TOR pathway CIT2-GFP in S. cerevisiae. GFP response vs DMSO, % at 10 µM. AID 2029. S. cerevisiae CIT2-GFP strain, flow cytometry, 3 h; 100 means same as DMSO wells. actives 0.065% (n = 320,000);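 active = GFP response relative to DMSO above a set limit, near the screen mean plus 3 SD, cut at about 150% in these data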;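 note: ratio of well median GFP fluorescence to mean of DMSO wells on the plate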
# LAP4-GFP MLPCN = yeast TOR pathway LAP4-GFP modulation; actives 0.34% (n = 320,000); GFP response vs DMSO, % at 10 µM; S. cerevisiae LAP4-GFP multiplex, flow cytometry GFP, 3 h; median GFP as percent of DMSO wells; AID 2023;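 active = GFP response vs DMSO above a set limit, about the screen mean plus 3 SD, cut at about 150% in these data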
# LAP4-GFP pick2 = second confirmation of modulators of TOR reporter LAP4-GFP in yeast; shares compounds with LAP4-GFP MLPCN; S. cerevisiae LAP4-GFP strain, flow cytometry GFP, 3 h; GFP response vs DMSO, % at 10 µM; actives 20% (n = 590);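 active = GFP signal as percent of the solvent control above about 150%, meaning raised reporter expression, limit read from the data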;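 note: ratio of well median GFP fluorescence to plate DMSO mean so 100% = DMSO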
# MEP2-GFP pick2 = yeast MEP2-GFP modulation, second cherry pick. shares compounds with LAP4-GFP MLPCN. actives 10% (n = 590). GFP response vs DMSO, % at 10 µM. S. cerevisiae MEP2-GFP strain, flow cytometry GFP, 3 h;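 active = GFP signal above 150% of the solvent control wells, that is a rise of more than half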;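 note: median channel GFP fluorescence of all gated yeast cells per well; ratio of median GFP to plate DMSO average so 100% = DMSO level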
# RPL19A GFP CP2 = yeast RPL19A-GFP TOR reporter modulation, second cherry pick; shares compounds with LAP4-GFP MLPCN; S. cerevisiae RPL19A-GFP strain, flow cytometry GFP, 3 h; stronger effect = lower value; 100% means same as DMSO wells; GFP response vs DMSO, % at 10 µM; actives 3% (n = 590); AID 2623;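 active = under 65% GFP response relative to DMSO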;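 note: median GFP channel fluorescence per well over the all cells gate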
# CIT2 GFP CP2 = second confirmation of modulators of TOR reporter CIT2-GFP in yeast | shares compounds with LAP4-GFP MLPCN | S. cerevisiae CIT2-GFP strain, flow cytometry GFP, 3 h; DMSO control wells read 100% | GFP response vs DMSO, % at 10 µM | actives 8% (n = 590);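 active = GFP response vs DMSO above about 150%, limit read from the data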;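 note: median green fluorescence per well over all gated yeast cells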
# AGP1-GFP pick2 = second confirmation of modulators of TOR reporter AGP1-GFP in yeast; 590 tested, under 10 active; AID 2643; shares compounds with LAP4-GFP MLPCN; percent response vs DMSO, % at 10 µM; S. cerevisiae AGP1-GFP strain, flow cytometry GFP, 3 h;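 active = over 150 percent of DMSO response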;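 note: median GFP channel fluorescence over all cells without mother daughter split; sample median GFP divided by mean DMSO control so 100% equals DMSO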
# s288c autofluor = counter-screen for compound autofluorescence in yeast s288c cells. shares compounds with LAP4-GFP MLPCN. S. cerevisiae s288c, 520 nm autofluorescence, flow cytometry, 3 h; stronger effect = higher value; zero means same as solvent-only cells. 610 tested, under 10 active. AID 2757. fluorescence change (kMESF span) at 33 µM;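 active = fluorescence span over the dose series, or activity score, above about 33, limit read from the data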
# Yeast autofl DR = yeast s288c autofluorescence artifact in dose response | shares compounds with LAP4-GFP MLPCN | S. cerevisiae s288c parental, compound autofluorescence, flow cytometry, 3 h | fluorescence change (span) at 33 µM | 110 tested, under 10 active;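 active = fluorescence change span, or the activity score built from it, above 25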
# TORC1 bypass = stops wildtype yeast growth while TORC1 bypass cells still grow | shares compounds with LAP4-GFP MLPCN | S. cerevisiae BY4741 spot growth rating, 48-72 h; stronger effect = lower value | growth rating (0-3) at 30 µM | 120 tested, under 10 active;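 active = growth rating at most 1 for wild type yeast while the TORC1 bypass strain still grows fully, rated 3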
# Starred values were filed as active, the others as inactive; · = no result shown; + = active, no number; [ ] = another dose, or the depositor's remark. An excerpt weighted towards active compounds, which were near 0.89% of everything screened.
SMILES,RPL19A TOR yeast,AGP1-GFP MLPCN,MEP2-GFP yeast,CIT2-GFP yeast,LAP4-GFP MLPCN,s288c autofluor,others
CCC(Sc1nc(C)cc(=O)[nH]1)C(=O)Nc1ccc(Cl)cn1 (stereo not given),90,94,77,80,90,·,
Cc1ccc(C(=O)O/N=C(\N)Cc2cccs2)c(Cl)c1,87,54,108,129,232*,0.9,
O=C(O)c1ccc2c(c1)C(=O)/C(=C/c1ccccc1)C2=O,94,86,92,86,83,0,LAP4-GFP pick2=88;MEP2-GFP pick2=94;RPL19A GFP CP2=99;CIT2 GFP CP2=107;AGP1-GFP pick2=98
CCc1nnc(N/N=C/c2cc(Br)c(O)cc2O)n1N,104,101,110,108,95,·,
C[C@H](NC(=O)c1[nH]cnc1C(=O)Nc1ccc(Cl)cc1)C(=O)OC(C)(C)C,97,86,90,89,158*,·,LAP4-GFP pick2=109;MEP2-GFP pick2=108;RPL19A GFP CP2=93;CIT2 GFP CP2=96;AGP1-GFP pick2=95
O=C(NNc1cccc(Cl)n1)c1c(Cl)cccc1Cl,102,113,110,103,95,·,
O=C(Nc1nc2ccccc2c(=O)[nH]1)c1ccccc1SCc1ccccc1,96,100,89,100,95,·,
O=C(/C=C/c1ccccc1)NC(=S)NNC(=O)c1ccco1,93,96,105,110,126,·,
COc1cc([N+](=O)[O-])cc(/C=N/NC(=O)Cn2nc(C)cc2C)c1O,105,104,103,101,102,·,
COc1cccc(NC(=O)CN2C(=O)COc3ccc(S(=O)(=O)N4CCOCC4)cc32)c1,103,108,106,112,110,·,
COCCN1C(=O)/C(=C/c2ccc(N3CCCC3)cc2C)SC1=S,120,106,186*,190*,129,1.9,
CCOc1ccc(NC(=S)N2CCN(S(=O)(=O)c3ccccc3)CC2)cc1,110,94,103,97,73,·,
CCN1CCN(CC(=O)Nc2ccc(Cl)c(S(=O)(=O)N(C)C)c2)CC1,95,103,95,92,104,·,
C=C1CCN([C@@H](C)C(=O)OCc2cccc(C)c2)S(=O)(=O)c2ccccc21,98,92,98,125,153*,·,LAP4-GFP pick2=99;MEP2-GFP pick2=98;RPL19A GFP CP2=100;CIT2 GFP CP2=98;AGP1-GFP pick2=97
Cc1ccc(S(=O)(=O)N2CCCC2C(=O)NCc2ccncc2)cc1 (stereo not given),98,110,112,161*,100,0,LAP4-GFP pick2=102;MEP2-GFP pick2=113;RPL19A GFP CP2=100;CIT2 GFP CP2=107;AGP1-GFP pick2=100
CC1CN(C(=O)Cn2cc(S(=O)(=O)CC(=O)N3CCOCC3)c3ccccc32)CC(C)O1 (stereo not given),105,117,114,163*,98,·,LAP4-GFP pick2=103;MEP2-GFP pick2=100;RPL19A GFP CP2=102;CIT2 GFP CP2=102;AGP1-GFP pick2=100
O=C(c1ccccc1Cl)N(Cc1ccc(Cl)c(Cl)c1)N1C(=O)CCCC1=O,100,99,99,104,106,·,
CN1CCc2c(sc3c2C(=O)NC(c2ccccc2)N3)C1 (stereo not given),99,96,101,94,96,·,
Cc1cccc(NC(=O)c2nc[nH]c2C(=O)N[C@@H](C)C(=O)OC(C)(C)C)c1,97,78,90,77,160*,·,LAP4-GFP pick2=110;MEP2-GFP pick2=98;RPL19A GFP CP2=94;CIT2 GFP CP2=92;AGP1-GFP pick2=95
CCOC(=O)c1cnc(-c2ccccc2)nc1N(C)C,89,81,89,88,98,·,
Cc1ccc(/C=C/C(=O)N2CCc3ccccc32)o1,101,88,100,92,168*[may fluoresce green],·,LAP4-GFP pick2=105;MEP2-GFP pick2=105;RPL19A GFP CP2=104;CIT2 GFP CP2=102;AGP1-GFP pick2=96
COc1ccc(N2CC(C(=O)Nc3nnc(SCC(=O)N4CCOCC4)s3)CC2=O)cc1 (stereo not given),89,118,131,110,157*,·,LAP4-GFP pick2=105;MEP2-GFP pick2=112;RPL19A GFP CP2=101;CIT2 GFP CP2=104;AGP1-GFP pick2=103
Cc1cc(C(=O)COC(=O)c2ccc[nH]c2=O)c(C)n1-c1ccccc1F,55,41,116,84,138,2.4,LAP4-GFP pick2=155*;MEP2-GFP pick2=131;RPL19A GFP CP2=93;CIT2 GFP CP2=106;AGP1-GFP pick2=78;Yeast autofl DR=1.2;TORC1 bypass=3
O=C(Nc1ccc(O)cc1)C1CCCN1S(=O)(=O)c1ccc(F)cc1 (stereo not given),107,115,196*,146,143,0,LAP4-GFP pick2=101;MEP2-GFP pick2=101;RPL19A GFP CP2=98;CIT2 GFP CP2=104;AGP1-GFP pick2=99
Cc1onc(-c2ccccc2)c1C(=O)N1CCCN(C(=O)c2c(-c3ccccc3)noc2C)CC1,100,104,102,·,95,·,
SMILES,RPL19A TOR yeast,AGP1-GFP MLPCN,MEP2-GFP yeast,CIT2-GFP yeast,LAP4-GFP MLPCN,s288c autofluor,others
CCc1nnc(NC(=O)c2ccc3ccccc3n2)s1,106,86,111,81,100,·,
COc1cc(/C=C2\CC/C(=C\c3cc(OC)c(O)c(OC)c3)C2=O)cc(OC)c1O,98,105,184*,126,138,2.7,LAP4-GFP pick2=146;MEP2-GFP pick2=141;RPL19A GFP CP2=111;CIT2 GFP CP2=165*;AGP1-GFP pick2=111
COc1ccc(C2CC(c3ccccc3O)=NN2C(=O)c2ccccc2)cc1OC (stereo not given),103,99,102,106,94,·,
CC(=O)Oc1ccc(N2C(=O)C3C4C=CC(CO)(O4)C3C2=O)cc1 (stereo not given),·,97,98,93,130,0.2,
CCOC(=O)C1=C(O)c2ccccc2C(=O)/C1=C\c1ccc(C)cc1,82,72,111,80,186*,41*,LAP4-GFP pick2=187*;MEP2-GFP pick2=221*;RPL19A GFP CP2=100;CIT2 GFP CP2=162*;AGP1-GFP pick2=93
COc1ccc2c(c1)C(=O)N1[C@H]3c4cc(Cl)ccc4OC[C@@H]3[C@H](c3ccccc3)[C@]1(C)C(=O)N2,92,92,93,83,101,·,
COc1ccc(C(C(=O)NC2CCCCC2)N(C(=O)c2ccccn2)c2cccnc2)c(OC)c1 (stereo not given),104,97,100,95,89,·,
CN(C)c1ccc(NC(=O)Nc2ccc3c(c2)nnn3C)cc1,105,97,99,107,88,·,
Cc1cccc(CN2C(=O)/C(=C\c3ccc(C(=O)NCCCN4CCN(C)CC4)cc3)Oc3ccccc32)c1,91,82,90,71,164*,·,LAP4-GFP pick2=135;MEP2-GFP pick2=105;RPL19A GFP CP2=89;CIT2 GFP CP2=102;AGP1-GFP pick2=92
O=C(NNC(=O)c1cc(OCC(F)(F)F)ccc1OCC(F)(F)F)c1cccc(C(F)(F)F)c1,105,107,95,94,107,·,
